Data on eleven compounds can be found in ChEMBL document CHEMBL3988442, “University of Dundee, Small-Polar-MMV Screening Library” (2021).

“And” between values parts separate entries of the source, which are not always exact repeats. Equal values may be shown once. For some of these results: Entries with a potency or affinity are not part of this list.

Holding throughout (design): scale not given: direction of the effect not stated beside the values
Assay [1] has as its target Protein translocase subunit SecA (Escherichia coli (strain K12)) (UniProt P10408). Description: Assay to Identify E. coli SecA ATPase Inhibitors. As to conditions: 30 µM. In kind it is functional.
Assay [2] deals with T1, Ubiquitin-activating enzyme e1, putative (Leishmania donovani (strain BPK282A1)) (UniProt E9BSI1).
T1 sequence (whole entry): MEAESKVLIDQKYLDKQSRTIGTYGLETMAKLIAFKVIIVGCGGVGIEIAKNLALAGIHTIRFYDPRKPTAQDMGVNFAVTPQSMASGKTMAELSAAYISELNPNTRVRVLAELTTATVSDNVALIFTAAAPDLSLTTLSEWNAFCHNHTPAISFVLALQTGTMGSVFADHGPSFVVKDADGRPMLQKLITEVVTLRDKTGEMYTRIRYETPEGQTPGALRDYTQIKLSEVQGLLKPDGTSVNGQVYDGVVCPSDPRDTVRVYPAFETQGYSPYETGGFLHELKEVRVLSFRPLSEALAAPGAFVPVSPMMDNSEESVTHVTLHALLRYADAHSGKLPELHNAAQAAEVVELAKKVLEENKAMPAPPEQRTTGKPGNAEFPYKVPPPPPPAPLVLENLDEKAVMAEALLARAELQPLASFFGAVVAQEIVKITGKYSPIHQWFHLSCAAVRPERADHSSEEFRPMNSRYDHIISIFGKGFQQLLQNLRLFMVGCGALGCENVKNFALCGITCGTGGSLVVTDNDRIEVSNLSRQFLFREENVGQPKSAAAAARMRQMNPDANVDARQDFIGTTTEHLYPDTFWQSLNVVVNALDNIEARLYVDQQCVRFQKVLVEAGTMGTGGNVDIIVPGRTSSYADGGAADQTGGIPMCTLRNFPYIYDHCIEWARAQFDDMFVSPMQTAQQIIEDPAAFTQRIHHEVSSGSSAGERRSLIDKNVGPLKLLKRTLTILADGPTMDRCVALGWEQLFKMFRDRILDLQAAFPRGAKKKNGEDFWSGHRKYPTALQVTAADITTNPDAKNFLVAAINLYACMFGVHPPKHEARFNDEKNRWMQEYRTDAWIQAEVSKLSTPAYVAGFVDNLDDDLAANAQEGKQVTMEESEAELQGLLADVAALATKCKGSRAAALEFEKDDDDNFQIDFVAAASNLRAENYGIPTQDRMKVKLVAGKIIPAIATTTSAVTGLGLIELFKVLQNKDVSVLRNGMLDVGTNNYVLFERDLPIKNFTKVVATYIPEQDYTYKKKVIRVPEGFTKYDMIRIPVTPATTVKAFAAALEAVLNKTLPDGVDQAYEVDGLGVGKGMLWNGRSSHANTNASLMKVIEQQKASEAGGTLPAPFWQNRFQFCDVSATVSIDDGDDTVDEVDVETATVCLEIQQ
Kind of assay: Leishmania donovani Ubiquitin Activating Enzyme (LdE1). In kind it is functional. As to conditions: 30 µM.

Assay [3] concerns the target AMP-activated protein kinase, AMPK (Homo sapiens) (UniProt P54646+O43741+P54619+Q9UGJ0+Q9Y478+Q13131+Q9UGI9). Description: AMP-dependent Kinase enzyme assay. An in vitro enzyme assay that detects ADP turnover that is directly proportional to AMPK activity. This uses naive AMPK that is activated during the assay with MK-8722. The assay is classed as functional. To be noted: 30 µM.

Assay [4] has as its target Sialic acid-binding Ig-like lectin 9 (Homo sapiens) (UniProt Q9Y336). Description: Hs-Siglec9 ALPHAscreen SOP 20170721. To be noted: 10 µM.
In assay [5] the test system is Trypanosoma cruzi. Description: Trypanosoma cruzi phosphomannomutase and mannose-1-phosphate guanylyltransferase assay. In kind it is functional. To be noted: 10 µM.
Assay [6] addresses T2, Arginase-2, mitochondrial (Homo sapiens) (UniProt P78540).
T2 sequence (whole entry): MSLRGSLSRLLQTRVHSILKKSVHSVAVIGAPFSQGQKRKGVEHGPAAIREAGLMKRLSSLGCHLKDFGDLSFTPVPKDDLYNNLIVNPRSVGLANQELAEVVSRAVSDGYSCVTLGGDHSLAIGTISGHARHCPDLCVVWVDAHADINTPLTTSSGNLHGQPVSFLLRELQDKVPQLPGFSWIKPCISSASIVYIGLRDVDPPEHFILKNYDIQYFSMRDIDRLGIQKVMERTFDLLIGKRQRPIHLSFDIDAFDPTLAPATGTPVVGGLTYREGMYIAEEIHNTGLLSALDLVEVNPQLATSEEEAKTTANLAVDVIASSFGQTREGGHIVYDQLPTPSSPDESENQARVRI
Kind of assay: in vitro enzyme assay to detect the production of urea directly proportional to the activity of Arginase II. Also: in the data most compounds retested in dose-response had high values. The assay is classed as functional. To be noted: 33.3 µM.

Assay [7] has as its target T3, Proteasome subunit beta (Trypanosoma cruzi) (UniProt O96673).
T3 sequence (whole entry): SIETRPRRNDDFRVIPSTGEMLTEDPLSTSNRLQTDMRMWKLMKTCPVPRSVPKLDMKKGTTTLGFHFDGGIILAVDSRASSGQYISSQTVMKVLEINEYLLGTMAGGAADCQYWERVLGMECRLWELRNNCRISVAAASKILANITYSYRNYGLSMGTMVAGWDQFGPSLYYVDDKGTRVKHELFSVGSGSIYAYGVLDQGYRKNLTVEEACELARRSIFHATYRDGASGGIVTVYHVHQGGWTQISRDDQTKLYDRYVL
Kind of assay: Trypanosoma cruzi proteasome chymotrypsin-like activity (TcProtChymo) assay. Also: in the data most compounds retested in dose-response had high values. To be noted: 9.37 µM. In kind it is functional.

For assay [8], the species on record is Homo sapiens. Description: To identify inhibition of the IFN signalling (Jak-Stat) pathway via expression of an eGFP reporter gene under the control of an IFN-stimulated response element (ISRE) containing MxA promoter. The assay is classed as functional. To be noted: 30 µM. For orientation: In a reporter assay the amount or activity of a reporter protein is the signal.

Assay [9] concerns the target T4, Tyrosyl-tRNA synthetase, putative (Trypanosoma cruzi (strain CL Brener)) (UniProt Q4DSP6).
T4 sequence (whole entry): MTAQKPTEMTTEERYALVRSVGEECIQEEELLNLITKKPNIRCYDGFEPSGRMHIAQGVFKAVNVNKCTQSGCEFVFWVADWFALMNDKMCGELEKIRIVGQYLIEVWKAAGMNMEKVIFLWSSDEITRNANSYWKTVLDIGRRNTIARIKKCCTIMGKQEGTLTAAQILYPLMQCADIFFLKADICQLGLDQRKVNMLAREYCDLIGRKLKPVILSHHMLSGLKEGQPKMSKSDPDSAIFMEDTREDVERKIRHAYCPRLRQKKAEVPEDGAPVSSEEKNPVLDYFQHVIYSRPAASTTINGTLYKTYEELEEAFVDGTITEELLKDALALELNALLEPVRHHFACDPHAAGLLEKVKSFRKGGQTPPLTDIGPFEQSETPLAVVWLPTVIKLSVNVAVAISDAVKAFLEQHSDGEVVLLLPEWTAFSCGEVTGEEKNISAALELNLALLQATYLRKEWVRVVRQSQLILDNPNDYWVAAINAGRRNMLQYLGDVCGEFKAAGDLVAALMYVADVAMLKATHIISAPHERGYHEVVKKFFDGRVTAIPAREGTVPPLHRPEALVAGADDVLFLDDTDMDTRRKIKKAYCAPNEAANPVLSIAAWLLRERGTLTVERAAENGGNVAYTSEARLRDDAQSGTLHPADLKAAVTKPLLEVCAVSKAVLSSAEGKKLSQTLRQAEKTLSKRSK
Description: Trypanosoma cruzi tyrosyl tRNA synthetase (TcYRS) _High Tyrosine SOP. Also: in the data most compounds retested in dose-response had high values. The assay is classed as functional. As to conditions: 30 µM.

The target of assay [10] is T4, Tyrosyl-tRNA synthetase, putative (Trypanosoma cruzi (strain CL Brener)). Kind of assay: Trypanosoma cruzi tyrosyl tRNA synthetase (TcYRS) SOP. In kind it is functional. As to conditions: 30 µM.
Assay [11] addresses Chromo domain-containing protein 1 (Saccharomyces cerevisiae (strain ATCC 204508 / S288c) (Baker's yeast)) (UniProt P32657). Kind of assay: ScCHD-1 Enzyme Inhibition Assay. Also: in the data most compounds retested in dose-response had high values. As to conditions: 30 µM. The assay is classed as functional.
In assay [12] the test system is N/A. Kind of assay: Trypanosoma cruzi proteasome luciferase counter-screen. In kind it is functional. To be noted: 9.37 µM. For orientation: The purpose of a counterscreen is to sort out artefacts and off-target activity.

Chain of Chromo domain-containing protein 1 (Saccharomyces cerevisiae (strain ATCC 204508 / S288c) (Baker's yeast)) (P32657 whole entry, the tested form may be a part): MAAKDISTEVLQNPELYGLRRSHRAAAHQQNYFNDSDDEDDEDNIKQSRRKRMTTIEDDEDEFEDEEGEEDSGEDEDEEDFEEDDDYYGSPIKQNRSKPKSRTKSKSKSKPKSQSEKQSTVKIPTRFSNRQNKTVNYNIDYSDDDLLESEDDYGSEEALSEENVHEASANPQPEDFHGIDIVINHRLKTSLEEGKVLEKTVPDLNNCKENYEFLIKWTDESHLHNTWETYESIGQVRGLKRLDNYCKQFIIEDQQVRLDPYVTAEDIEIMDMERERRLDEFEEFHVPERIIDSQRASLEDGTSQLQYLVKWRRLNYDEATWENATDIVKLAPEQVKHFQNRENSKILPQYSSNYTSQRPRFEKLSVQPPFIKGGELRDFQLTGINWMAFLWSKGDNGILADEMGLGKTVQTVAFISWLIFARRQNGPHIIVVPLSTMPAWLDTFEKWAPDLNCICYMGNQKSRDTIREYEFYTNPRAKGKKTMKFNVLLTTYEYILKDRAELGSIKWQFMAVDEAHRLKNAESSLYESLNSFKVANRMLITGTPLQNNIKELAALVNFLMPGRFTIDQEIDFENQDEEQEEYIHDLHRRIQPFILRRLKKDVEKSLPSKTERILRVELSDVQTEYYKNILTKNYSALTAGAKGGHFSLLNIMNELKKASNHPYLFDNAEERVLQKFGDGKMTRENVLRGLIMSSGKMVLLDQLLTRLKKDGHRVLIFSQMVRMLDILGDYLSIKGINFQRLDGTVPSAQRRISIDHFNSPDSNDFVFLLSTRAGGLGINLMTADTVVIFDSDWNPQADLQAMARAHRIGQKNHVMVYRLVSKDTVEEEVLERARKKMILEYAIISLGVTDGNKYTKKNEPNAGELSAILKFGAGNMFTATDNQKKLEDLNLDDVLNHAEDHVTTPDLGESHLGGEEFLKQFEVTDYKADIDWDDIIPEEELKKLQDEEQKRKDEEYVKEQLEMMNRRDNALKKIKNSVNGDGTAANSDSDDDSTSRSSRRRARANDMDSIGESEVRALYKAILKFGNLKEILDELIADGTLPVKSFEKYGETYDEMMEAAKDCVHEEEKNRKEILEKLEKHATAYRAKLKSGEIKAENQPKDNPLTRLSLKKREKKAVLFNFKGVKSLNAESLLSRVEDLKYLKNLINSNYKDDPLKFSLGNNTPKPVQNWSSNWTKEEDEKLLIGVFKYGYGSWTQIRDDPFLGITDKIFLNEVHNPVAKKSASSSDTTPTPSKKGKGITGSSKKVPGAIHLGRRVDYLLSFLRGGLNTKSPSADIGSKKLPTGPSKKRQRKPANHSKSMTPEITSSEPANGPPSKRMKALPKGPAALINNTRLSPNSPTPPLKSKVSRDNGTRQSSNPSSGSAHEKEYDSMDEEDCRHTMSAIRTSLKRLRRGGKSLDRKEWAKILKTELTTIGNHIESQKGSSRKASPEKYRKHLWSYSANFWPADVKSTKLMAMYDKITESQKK
Chain of Sialic acid-binding Ig-like lectin 9 (Homo sapiens) (Q9Y336 whole entry): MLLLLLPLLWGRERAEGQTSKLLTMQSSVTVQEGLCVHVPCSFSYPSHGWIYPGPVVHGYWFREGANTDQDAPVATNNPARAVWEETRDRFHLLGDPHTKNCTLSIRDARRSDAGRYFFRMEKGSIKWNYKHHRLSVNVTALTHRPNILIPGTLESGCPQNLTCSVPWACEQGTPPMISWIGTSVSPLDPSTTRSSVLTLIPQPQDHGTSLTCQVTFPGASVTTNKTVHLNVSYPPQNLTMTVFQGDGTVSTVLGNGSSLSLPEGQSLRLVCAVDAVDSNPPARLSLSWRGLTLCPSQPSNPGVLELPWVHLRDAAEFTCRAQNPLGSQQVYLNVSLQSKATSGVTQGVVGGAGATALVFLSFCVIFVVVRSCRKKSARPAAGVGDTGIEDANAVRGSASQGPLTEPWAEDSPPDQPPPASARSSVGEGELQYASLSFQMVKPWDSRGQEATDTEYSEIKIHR
Chain of Protein translocase subunit SecA (Escherichia coli (strain K12)) (P10408 whole entry): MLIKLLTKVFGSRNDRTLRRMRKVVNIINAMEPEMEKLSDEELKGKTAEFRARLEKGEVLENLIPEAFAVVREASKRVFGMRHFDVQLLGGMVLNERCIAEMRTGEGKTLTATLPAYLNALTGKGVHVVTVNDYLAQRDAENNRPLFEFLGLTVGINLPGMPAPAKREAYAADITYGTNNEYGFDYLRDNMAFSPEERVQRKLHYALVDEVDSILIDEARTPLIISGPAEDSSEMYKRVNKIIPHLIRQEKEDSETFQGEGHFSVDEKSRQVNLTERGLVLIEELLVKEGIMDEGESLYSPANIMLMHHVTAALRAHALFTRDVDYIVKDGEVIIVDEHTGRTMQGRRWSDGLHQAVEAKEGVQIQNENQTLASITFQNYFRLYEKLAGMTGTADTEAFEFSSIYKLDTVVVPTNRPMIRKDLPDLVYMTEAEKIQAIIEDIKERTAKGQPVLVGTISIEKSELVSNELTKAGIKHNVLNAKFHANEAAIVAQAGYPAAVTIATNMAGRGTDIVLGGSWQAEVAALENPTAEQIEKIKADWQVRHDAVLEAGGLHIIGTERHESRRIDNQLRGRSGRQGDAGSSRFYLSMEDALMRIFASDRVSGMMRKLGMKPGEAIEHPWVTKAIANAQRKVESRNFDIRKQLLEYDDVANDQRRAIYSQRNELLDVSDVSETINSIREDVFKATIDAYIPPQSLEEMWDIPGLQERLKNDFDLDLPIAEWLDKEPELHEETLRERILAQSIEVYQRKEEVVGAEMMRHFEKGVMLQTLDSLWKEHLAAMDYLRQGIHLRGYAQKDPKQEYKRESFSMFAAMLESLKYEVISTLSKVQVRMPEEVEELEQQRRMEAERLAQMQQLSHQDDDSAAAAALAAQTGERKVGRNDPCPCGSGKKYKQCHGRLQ

With `CCN(CC)C(=O)c1ccc(-c2ccsc2)nc1C`, the Percent Effect in [1] is -1.54%; in assay [2], 6.94%; in [3], 5.62%; in [4], -7.86%; in [5] it was -4.37%; in assay [6], -0.442%. The Percent Effect in [7] was 25.3%; in assay [8], -1.98%; in assay [9], 4.21%; in assay [10], 5.13%; in [11], -1.47%.
As for `O=C(N1CCCC1)N1Cc2nccn2CC(CN2CCCC2)C1` (stereo unspecified), the Percent Effect in assay [1] was 0.719%; in [2] it was 5.41%; in assay [3], 7.93%; in assay [4] it was -1.18%; in [5] it was -5.77%; in [6], -0.955%. The Percent Effect is 25.8% in [7]; -2.41% in [8]; -1.08% in [9]; 10.3% in assay [10]; -2.63% in [11].
Consider `Cc1noc(C2CCC3(CCN(C(=O)c4c(C)noc4C)CC3)O2)n1` (stereo unspecified), for which the Percent Effect in [1] was -6.54%; in assay [2], 2.7%; in assay [3], -4.63%; in assay [4], 17.5%; in assay [5], 7.53%; in [6] it was -6.2%. Besides, the Percent Effect is 0.0858% in [7]; 5.82% in [8]; -4.3% in assay [9]; 11.1% in assay [10]; -1.92% in [11].
Consider `CCCn1ncc(CN2C[C@@H]3CCCN3C[C@@H]2CCSC)c1C`, for which the Percent Effect in assay [1] is 0.712%; in [2], 9.46%; in assay [3], 3.26%; in assay [4], -4.09%; in assay [5], -5.93%; in [6], -3.02%. The Percent Effect in [7] is 19.5%; in assay [8], 8.73%; in assay [9], 3.23%; in [10], 6.49%; in assay [11], -15%.
Take `CCCC(=O)Nc1sc(C(=O)OCC)c(C)c1C#N`: the Percent Effect in assay [1] was 0.0516%; in assay [2], 7.79%; in assay [3], 24.2%; in assay [4], -8.77%; in assay [5], -5.42%; in assay [6], 8.39%. Besides, the Percent Effect in assay [7] is 10.4%; in [8], -0.547%; in [9] it was 1.06%; in assay [10] it was 16.7%; in [11], -3.68%.
For the compound `Cc1cnn(CC(C)NCc2nc(-c3ccco3)no2)c1` (stereo unspecified), the Percent Effect is -7.61% in assay [1]; 12.5% in assay [2]; -18.7% in [3]; 40.6% in assay [4]; 7.09% in assay [5]; 9.27% in assay [6]. In addition, the Percent Effect is 14.9% in assay [7]; 4.8% in assay [8]; 3.16% in assay [9]; 12.8% in [10]; 10.7% in [11].
On to `Cc1cccc(C(=O)N2C[C@@H]3OCCN(c4ncccn4)[C@@H]3C2)n1`, for which the Percent Effect in assay [1] was -4.13%; in assay [2] it was 5.33%; in assay [3], -3.52%; in [4], 4.37%; in [5], -2.7%; in [6], -8.78%. Further, the Percent Effect is 7.35% in assay [7]; -6.79% in assay [8]; 5.21% in assay [9]; 0% in assay [10]; 0.315% in assay [11].
Consider `COc1ccccc1CN(C)c1nccc(-c2cn(C)nc2C)n1`, for which the Percent Effect in assay [1] is -1.09%; in assay [2], 5.33%; in assay [3] it was 2.11%; in assay [4], 8.22%; in assay [5] it was 4.58%; in assay [6], 24%. Moreover, the Percent Effect was 16% in assay [7]; 34.9% in assay [8]; 6.01% in [9]; 16.1% in [10]; -5.41% in assay [11].
Turning to `Cc1nc(CN2CCCN(CC(=O)Nc3cccnc3)CC2)no1`, the Percent Effect in assay [1] is -3.59%; in assay [2], 18.2%; in assay [3], 4.53%; in assay [4], -8.79%; in assay [5], -0.294%; in assay [6], 4.84%. Also, the Percent Effect in assay [12] is 15.2% and 14.2%; in assay [8], 23.7%; in [9] it was 5.71%; in [10] it was 9.41%; in [11], -14%.
With `Cc1nn(C)c(C)c1C1COCCN1C(=O)c1n[nH]c2ccccc12` (stereo unspecified), the Percent Effect was -1.74% in assay [1]; 18.2% in assay [2]; 2.92% in assay [3]; -4.32% in assay [4]; 6.74% in assay [5]; -0.712% in assay [6]. Also, the Percent Effect is 17.2% and 17.5% in assay [12]; -8.49% in [8]; 5.83% in assay [9]; 21.9% in assay [10]; -7.82% in assay [11].
Take `Cc1occc1C(=O)N1CCC2(CC1)C(c1cnn(C)c1)CC(=O)N2C` (stereo unspecified): the Percent Effect was -5.4% in assay [1]; 13.5% in assay [2]; 6.87% in assay [3]; -12.9% in [4]; -4.59% in assay [5]; 1.59% in [6]. Also, the Percent Effect was 11.5% and 13.8% in assay [12]; 15.9% in assay [8]; -11.9% in [9]; 7.69% in [10]; -4.17% in assay [11].
